Screen size: about 320,000 compounds; about 210 (0.066%) were called active. The sample holds actives, similar compounds and a random draw of the others, so the mix is not that of the screen.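 Rule for the calls: active = GFP response relative to DMSO above a set limit, near the screen mean plus 3 SD (cut at about 150% in these data); inconclusive = Fewer than 70 cells measured for a yeast strain; inactive = the rest.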
test: modulators of CIT2-GFP expression in yeast, primary screen, S. cerevisiae, GFP fusion, multiplex flow cytometry, MLPCN library (AID 2029);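 note: ratio of well median GFP fluorescence to mean of DMSO wells on the plate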; conditions: S. cerevisiae CIT2-GFP strain, 3 h, at 10 µM, stronger effect = higher value, 100 means same as DMSO wells

GFP response vs DMSO, active:
CCN1/C(=C/c2ccc3ccc(C)cc3[n+]2CC)Sc2ccccc21 337% [may fluoresce green]
Cc1cccc(Nc2nc3c(S(=O)(=O)c4ccccc4)nnn3c3ccccc23)c1C 632% [may fluoresce green]
CN(C)S(=O)(=O)c1cc(C(=O)Nc2ccn(C)n2)c(Cl)cc1Cl 6000% [may fluoresce green]
CCN1/C(=C\c2ccc3ccccc3[n+]2CC)Sc2cc(C)ccc21 1560% [may fluoresce green]

GFP response vs DMSO, inactive:
NC(=O)c1oc2ccccc2c1NC(=O)CS(=O)(=O)c1ccccc1 110%
CCn1c(SCC(=O)Nc2ccccc2F)nc2c(c1=O)SC(C)C2 (stereo not drawn) 100%
C#CCN(N(C)c1ncc(C(F)(F)F)cc1Cl)S(=O)(=O)c1ccc2ccccc2c1 101%
CCCCC(=O)N(c1ccc(OC)cc1)C1C=CS(=O)(=O)C1 (stereo not drawn) 108%
Cc1cccc(CSc2ccc(-c3cccs3)nn2)c1 87.4%
CC(=O)N1CC2(C)CN(C(C)=O)CC(C)(C1)C2=O 107%
Cc1cc(C)cc(NS(=O)(=O)Cc2ccccc2)c1 103%
COc1ccccc1C(=O)OCC(=O)Nc1cccc(S(=O)(=O)NC2=NCCCCC2)c1 118%
O=C(O)CC(SCC(=O)Nc1ccc(Br)cc1)C(=O)O (stereo not drawn) 101%
COc1ccccc1CCCNC(=O)C1CCC(=O)N(CCN2CCOCC2)C1 (stereo not drawn) 94.1%
C/C(=N\NC(=O)c1cc2c(s1)CCC(C)C2)c1cccnc1 (stereo not drawn) 104%
O=S(=O)(c1ccc(Br)cc1)N1CCC(c2nc3ccccc3[nH]2)CC1 111%
Cc1cccc[n+]1CC(=O)c1ccccc1 113%
CC(C)(C)CN1C(=O)C(=O)NC[C@H]1Cc1cccc2ccccc12 101%
Cc1ccccc1NC(=O)N1CCCC1C(=O)NCc1ccccc1 (stereo not drawn) 113%
COc1ccc(N2CCN(C(=O)[C@@H](NC(=O)c3cc(OC)cc(OC)c3)C(C)C)CC2)cc1 95.1%
COc1cc(C(=O)N(C)Cc2cccc(OC)c2OC)ccc1OCC(=O)Nc1cccc(C(F)(F)F)c1 101%
O=C(Nc1ccc(Cl)cc1)c1cc2nc(C3CC3)cc(C(F)(F)F)n2n1 115%
COc1ccc(NC(=O)CN(C)C(=O)c2n[nH]c3ccccc23)cc1 101%
CCOc1ccc(OCC)c(NC(=O)CSc2nnc(Cn3cnc4ccccc43)n2C)c1 99%
CNc1nc(SC)nc(N(C#N)CC(=O)OC)n1 104%
CC(C)=CCN1CCN(CCCc2ccccc2)CC1CCO (stereo not drawn) 105%
CC(=O)NS(=O)(=O)c1ccc2c(c1)Cc1cc(S(=O)(=O)NC(C)=O)ccc1-2 99.9%
O=C(NCC(F)(F)F)Nc1nnc(C(F)(F)F)s1 97.4%
COc1ccc(CNS(=O)(=O)c2cc(-c3cc(C)no3)ccc2C(C)C)cc1 95.4%
Cc1ccc2c(=O)oc(N(C)C)nc2c1 105%
O=C(NN1C(=O)C2CCCCC2C1=O)c1ccco1 (stereo not drawn) 104%
COc1ccccc1NC(=O)C[n+]1ccccc1 120%
CC(C)Oc1ccc(/C=N/NC(=O)c2nnn(-c3nonc3N)c2CN(C)C2CCCCC2)cc1 99.5%

Reference: PubChem BioAssay AID2029 (NMMLSC, 2009)
